Test results from PubChem BioAssay.
Unmarked numbers belong to inactive results. The source made the active and inactive calls. Rule as the data show it: active = fold change permeability below about 0.7 or above about 1.3; inactive = in between.

Assay: modulators of brain endothelial barrier permeability, primary screen, cell-based, FITC-avidin fluorescence, HTS (AID 1963498); also: test concentration not given here
Details: actives lie on both sides

SMILES | fold change permeability
NO | 1.1
O=c1[nH]c(=S)[nH]c(-c2ccccc2)c1Cc1c(O)ccc2ccccc12 | 0.8
CN(C)CC/C=C1\c2ccccc2COc2ccccc21 | 1.4 (active)
C[C@H](NC(=O)CNC(=O)c1cccc(Cl)c1)c1ccccc1 | 1.1
CN1CCN(CCCN2c3ccccc3Sc3ccc(C(F)(F)F)cc32)CC1 | 1.2
CC(=O)N[C@@H](CS)C(=O)O | 1.1
CC(/C=C/c1cccc(Oc2ccc(F)cc2)c1)N(O)C(N)=O (stereo not drawn) | 1.1
N#Cc1c(N2C[C@@H]3NCCO[C@H]3C2)c(F)cc2c(=O)c(C(=O)O)cn(C3CC3)c12 | 0.9
CC(=O)SCC[N+](C)(C)C | 0.8
Cc1cc(C(=O)N2Cc3cnn(C)c3Nc3ccccc32)ccc1CNC(=O)N1CCN(Cc2cc(O)cc(O)c2)CC1 | 1.2
CCN(CC)CCNC(=O)c1ccc(NC(C)=O)cc1 | 1.1
COc1ccc(CCN(C)CCCC(C#N)(c2cc(OC)c(OC)c(OC)c2)C(C)C)cc1OC (stereo not drawn) | 0.9
CC1(C)CCC=[N+]1[O-] | 0.9
O=C(O)CP(=O)(O)O | 1
O=C1NC(=O)C(Cc2ccc3cc(OCc4ccccc4F)ccc3c2)S1 (stereo not drawn) | 1.3 (active)
Clc1ccc2nsnc2c1NC1=NCCN1 | 1.9 (active)
O=C(O)Cc1ccc(O)c(O)c1 | 1
CN(C)CC[C@@H](c1ccc(Cl)cc1)c1ccccn1 | 1.1
CC(C)COCC(CN(Cc1ccccc1)c1ccccc1)N1CCCC1 (stereo not drawn) | 1
NCCCCN | 0.9
CO[C@@]1(NC(=O)CSCC#N)C(=O)N2C(C(=O)O)=C(CSc3nnnn3C)CS[C@@H]21 | 0.9
CCC(=O)OCC(=O)[C@@]1(OC(=O)CC)[C@H](C)C[C@H]2[C@H]3[C@H]([C@@H](O)C[C@@]21C)[C@@]1(C)C=CC(=O)C=C1C[C@H]3Cl | 1.5 (active)
N[C@@H](COP(=O)(O)O)C(=O)O | 1
